# This excerpt belongs to a sample that is enriched for hits.
# Dicer processing: inhibitors of human Dicer processing of pre-microRNA. Q9UPY3. cat-ELCCA pre-miR-21 Dicer processing, chemiluminescence; active compounds read high. z-score at 25 µM. hit rate 6% among 47,000. AID 1347074; in the data active = z-score above about 3, passing the limit was not always enough;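 also: plate controls were vehicle for no effect and no enzyme for full effect; higher signal means more uncleaved substrate so more Dicer inhibition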
# * = called active by the depositor.
SMILES,Dicer processing
Cc1ccccc1OCC(O)Cn1c(CO)nc2ccccc21 (configuration not stated),-1.4
Nc1nc(NC2CCCCNC2=O)n[nH]1 (configuration not stated),-0.63
COc1ccc(C2/C(=C(\O)c3ccc(F)cc3)C(=O)C(=O)N2c2nnc(C)s2)cc1OC (configuration not stated),1.7
CSc1nc(C)nc(N/C=C2\C(=O)c3sccc3N(C)S2(=O)=O)n1,-1.1
COC(=O)c1ccc(N2C(=O)C3C4C=CC(CC4)C3C2=O)cc1 (configuration not stated),-0.19
O=C(CSc1ncc(Sc2ncccn2)c(-c2ccc(Cl)cc2)n1)c1ccc(Cl)cc1,-1.2
CC(=O)Nc1ccc(C(C)(C)C)cc1N,1.1
N#Cc1c(NC(=O)c2ccco2)sc2c1CCCCC2,2.6
O=C1c2ccccc2C(=O)C1(Nc1ccc(Cl)c(Cl)c1)c1ccccc1,-0.91
O=C(Nc1cnc2sc3ccccc3n2c1=O)c1ccc(F)cc1,-0.51
N#Cc1c(SCc2ccc(Cl)cc2)nsc1Nc1ccc(Cl)cc1,3*
Fc1cccc(CN2CCN(C3CCCC3)CC2)c1,3.8*
COc1ccc(C2C(C#N)=C3N=C(N)c4ccccc4N3C3=C2C(=O)CCC3)cc1OC (configuration not stated),0.07
O=C1c2oc3ccc(F)cc3c(=O)c2C(c2ccccc2F)N1CCCN1CCOCC1 (configuration not stated),0.8
COc1ccc(NC(=O)/C=C/c2ccc(Cl)cc2)cc1,-0.89
CS/C(=C(/C#N)S(=O)(=O)C(C)C)N1CCCC1,-1.2
Cc1ccc(Cn2nc(C)c(NC(=O)c3cc4n(n3)C(C(F)(F)F)CC(c3ccco3)N4)c2C)cc1 (configuration not stated),0.4
Cc1cc(NC(=O)CC2(CC(=O)O)CCCC2)n(C)n1,3.4*
CCn1c(NCc2ccccn2)nc2ccccc21,0.67
O=C(Nc1c(C(=O)c2ccc(Br)cc2)oc2ccccc12)c1ccco1,-1
Cc1ccc(-c2c(C)c(C)nc(N)c2C#N)o1,-1.2
O=c1oc(-c2ccccc2)nc2c1oc1ccccc12,0.91
CCOC(=O)CN(C(=O)COc1nc(-c2ccccc2)cc(C)c1C#N)c1ccccc1C,3.5*
CC(C)c1ccc(C2Oc3ccccc3C=C2[N+](=O)[O-])cc1 (configuration not stated),0.94
Cc1ccc2oc(-c3ccccc3)c(O)c(=O)c2c1,1.8
SMILES,Dicer processing
Cc1cccc(NC(=O)c2cccs2)c1C(=O)O,0.99
O=C(CC1(O)C(=O)N(CCc2ccccc2)c2ccc(Cl)cc21)c1ccc(F)cc1 (configuration not stated),-0.01
Cc1cc(=O)n2ncnc2n1CC(=O)N/N=C/c1ccc(Cl)cc1,-0.7
CCCCC#Cc1ccc(-c2nnc(SCc3ccc(Cl)cc3)n2C)o1,1.1
Cc1cc(C(F)(F)F)c2c(C)nn(-c3ccc(C)c(Cl)c3)c2n1,-1.7
CCN(CC)CCn1c(NCc2ccncc2)nc2ccccc21,2.7
C#CCOC(=O)NC(=O)c1c(-c2c(Cl)cccc2Cl)noc1C,3.2*
COc1ccc(-c2csnn2)cc1S(=O)(=O)Nc1ccccc1,2.2
O=C(c1cncc(-c2cccs2)c1)N1CCN(C2c3ccccc3-c3ccccc32)CC1,-0.36
CCOc1ccccc1NC(=O)Oc1ccc(F)cc1Cl,-1.3
COc1cccc(C2Sc3ccccc3NC3=C2C(=O)c2ccccc23)c1OC (configuration not stated),3.6*
O=C(O)CNC(=O)c1ccc(Br)cc1,0.52
O=C(NNS(=O)(=O)c1cccc(C(F)(F)F)c1)c1cc2ncc(C(F)(F)F)cc2s1,-0.52
CC(C)(C)c1ccc(C(=O)O/N=C(\Cn2nnc(N3CCCC3)n2)c2ccc(Cl)cc2)cc1,-0.08
N#Cc1cnc(SCc2ccc(Cl)cc2)nc1N,0.28
COc1ccc(CN=C(C)C2CCOC2=O)cc1 (configuration not stated),-1.5
CCCCc1c(C)nc2c(OC)cccc2c1SCCC(=O)O,3.5*
CC(C)(C)NC(=O)NC(=O)c1ccc(Oc2ccc(C(F)(F)F)cc2[N+](=O)[O-])cc1,3.8*
COCCCN=C(Nc1cc(C)c(C)cc1C)SC,3.9*
CCOC(=O)c1ccc(Oc2nc(NC)nc(SC)n2)cc1,5.6*
COc1cccc(C2Nc3ccccc3-c3cc(C)nn32)c1OC (configuration not stated),-0.12
CC1(C)NC(C(=O)O)C(C)(C)S1 (configuration not stated),0.14
COc1ccc(C2=Nc3ccccc3SC(c3cccc(O)c3)C2)c(O)c1 (configuration not stated),-0.77
